# Test results reported in the supplement of paper PMC7156485.
# Unmarked numbers belong to inactive results.
# Tested on: HCC1569
# Assay: H1.0 immunofluorescence intensity relative to DMSO (% of DMSO); higher = stronger H1.0 induction, active = 140 or more
# Settings: concentration: 10 µM; 24 h
# Outline: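 In 384-well plates holding 800 HCC1569 or TDF cells per well in RPMI with 10% FBS, compounds were tested at 10 µM for 24 h at 37 °C in triplicate. Fixation used 3.7% formaldehyde. Staining used a rabbit anti-H1.0 antibody with an AlexaFluor 647 secondary, plus DAPI. Each value, H1.0 nuclear intensity or cell number, is a median of replicates shown as percent of the plate control, and HCC1569 values were smoothed for positional effects.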
# 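Further: TDF is a line of transformed human dermal fibroblasts of mesenchymal origin.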
row,SMILES,H1.0 immunofluorescence intensity
1,Cc1cc(C2CCCCC2)n(O)c(=O)c1.NCCO [Ciclopirox ethanolamine],102
2,COc1ccc(-c2cc(C(O)C3CCCCN3)c3ccccc3n2)cc1.Cl.Cl (stereo unspecified),157 (active)
3,Cc1scc2c1N(C(=O)CN1CCN(C)CC1)c1ccccc1NC2=O.Cl.Cl [Telenzepine.2HCl],103
4,CN=C(NC#N)NCCSCc1nc[nH]c1C [Cimetidine],92.1
5,"O=Nc1ccc2oc(=O)ccc2c1 [6-Nitroso-1,2-benzopyrone]",101
6,Nc1ccc(S(=O)(=O)Nc2ccnn2-c2ccccc2)cc1 [Sulfaphenazole],106
